SMILES strings stand for the structures. Results filed as inconclusive are left out. Values without a mark were called inactive. Calls of active or inactive are those of the source. The call rests on the fitted dose curve; in most records, active means well fitted curve in the direction sought with a large enough effect; inconclusive means small, poorly fitted or top-dose-only effect, or another doubt; inactive means no such curve, though single readings can be large; an effect the other way counts as inactive or inconclusive.
Potency means the concentration at half of the fitted maximal effect.

A short description of one assay: MultiTox-Fluor Cytotoxicity Assay - LYMP1-001 - Dead Cells (AID 946).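 Further: cells exposed to compound for 16 h.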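 On cytotoxicity (dead cells): 0% = DMSO and 100% = tetraoctylammonium bromide.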 The note with it: LYMP1-001 lymphoblastoid cells, dead-cell protease fluorescence; series mostly up to 92.2 µM; cytotoxicity (dead cells): at the top concentration. The method, boiled down: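 LYMP1-001 lymphoblastoid cells (2500/well) treated 16 h at 37 C. Dead-cell protease cleavage of bis-AAF-R110 read at Ex/Em 485/520. Normalized to DMSO and 15 uM tetraoctylammonium bromide; AC50 from Hill fits.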
Regarding `CCCCCCCCCCCCOS(=O)(=O)O`, the Potency entry was “inactive”.

In the case of `NCCNCCNCCN`, the “cytotoxicity (dead cells)” value is -13.7%.

On to `[Cl][In]([Cl])[Cl]`, for which the “cytotoxicity (dead cells)” value was 1.74%.

`Nc1ccc(S(=O)(=O)Nc2nccs2)cc1`: the “cytotoxicity (dead cells)” value was -13.1%.

On to `Oc1cccc(O)c1`, for which the “cytotoxicity (dead cells)” value was 7.37%.

Regarding `CCCCOC(=O)c1ccc(O)cc1`, the “cytotoxicity (dead cells)” value is -10.5%.

On to `C[C@]12C[C@H](O)[C@H]3[C@@H](CCC4=CC(=O)CC[C@@]43C)[C@@H]1CC[C@@H]2C(=O)CO`, for which the “cytotoxicity (dead cells)” value is 16.4%.

As for `Cc1cc(CC(=O)O)n(C)c1C(=O)c1ccc(Cl)cc1`, the “cytotoxicity (dead cells)” value was -4.02%.

With `CC1(C)[C@@H]2CC[C@@]1(C)C(=O)C2`, the “cytotoxicity (dead cells)” value is -7.58%.

In the case of `Cc1c(O)cccc1C(=O)N[C@@H](CSc1ccccc1)[C@H](O)CN1C[C@H]2CCCC[C@H]2C[C@H]1C(=O)NC(C)(C)C`, the Potency was 31.6 µM (active).

Take `O=C1O[C@H]([C@@H](O)CO)C(O)=C1O`: the “cytotoxicity (dead cells)” value was -13.6%.

Consider `NCCNCCNCCNCCN`, for which the “cytotoxicity (dead cells)” value is 0.708%.

As for `O=C1c2c(O)cccc2Cc2cccc(O)c21`, the “cytotoxicity (dead cells)” value was -16%.

For `Cc1cc2nc3c(=O)[nH]c(=O)nc-3n(C[C@H](O)[C@H](O)[C@H](O)CO)c2cc1C`, the Potency was 39.8 µM (active).

With `COc1ccccc1O`, the Potency result was “inactive”.

As to `CC12CCC(CC1)C(C)(C)O2`, the “cytotoxicity (dead cells)” value is 0.484%.

Regarding `NC(=O)N/N=C/c1ccc([N+](=O)[O-])o1`, the “cytotoxicity (dead cells)” value is 5.97%.

For the molecule `NC(=O)c1ncn([C@@H]2O[C@H](CO)[C@@H](O)[C@H]2O)n1`, the “cytotoxicity (dead cells)” value was -1.84%.

A short description of another assay: MultiTox-Fluor Cytotoxicity Assay - LYMP1-001 - Live Cells (AID 947).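 On activity change, negative = cytotoxicity: 0% = DMSO only and full inhibition = tetraoctylammonium bromide control.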 The note with it: LYMP1-001 lymphoblastoid cells, live-cell protease fluorescence viability; series mostly up to 92.2 µM; activity change, negative = cytotoxicity: at the top concentration.
On to `CCCCCCCCCCCCOS(=O)(=O)O`, for which the Potency result was “inactive”.

With `NCCNCCNCCN`, the “activity change, negative = cytotoxicity” value was -3.56%.

Turning to `[Cl][In]([Cl])[Cl]`, the “activity change, negative = cytotoxicity” value was -0.789%.

Turning to `Nc1ccc(S(=O)(=O)Nc2nccs2)cc1`, the “activity change, negative = cytotoxicity” value is -20.4%.

Turning to `CCCCOC(=O)c1ccc(O)cc1`, the “activity change, negative = cytotoxicity” value was -11.5%.

Consider `C[C@]12C[C@H](O)[C@H]3[C@@H](CCC4=CC(=O)CC[C@@]43C)[C@@H]1CC[C@@H]2C(=O)CO`, for which the “activity change, negative = cytotoxicity” value was -1.55%.

Take `Cc1cc(CC(=O)O)n(C)c1C(=O)c1ccc(Cl)cc1`: the “activity change, negative = cytotoxicity” value was 0.634%.

As to `CC1(C)[C@@H]2CC[C@@]1(C)C(=O)C2`, the “activity change, negative = cytotoxicity” value was 3.6%.

Take `Cc1c(O)cccc1C(=O)N[C@@H](CSc1ccccc1)[C@H](O)CN1C[C@H]2CCCC[C@H]2C[C@H]1C(=O)NC(C)(C)C`: the Potency was 39.8 µM (active).

With `O=C1O[C@H]([C@@H](O)CO)C(O)=C1O`, the “activity change, negative = cytotoxicity” value was -20%.

Turning to `NCCNCCNCCNCCN`, the “activity change, negative = cytotoxicity” value is 3.5%.

For the molecule `CN(C)CCC=C1c2ccccc2CCc2ccccc21`, the “activity change, negative = cytotoxicity” value was -14.1%.

On to `O=C1c2c(O)cccc2Cc2cccc(O)c21`, for which the “activity change, negative = cytotoxicity” value is -27.5%.

`Cc1cc2nc3c(=O)[nH]c(=O)nc-3n(C[C@H](O)[C@H](O)[C@H](O)CO)c2cc1C`: the “activity change, negative = cytotoxicity” value is 22.9%.

With `COc1ccccc1O`, the Potency entry is “inactive”.

As for `CC12CCC(CC1)C(C)(C)O2`, the “activity change, negative = cytotoxicity” value was 3.58%.

Take `NC(=O)N/N=C/c1ccc([N+](=O)[O-])o1`: the “activity change, negative = cytotoxicity” value was -31.9%.

On to `NC(=O)c1ncn([C@@H]2O[C@H](CO)[C@@H](O)[C@H]2O)n1`, for which the “activity change, negative = cytotoxicity” value is -11.6%.
